Results on 29 compounds are retold here after PubChem BioAssay (NCATS).

Results filed as inconclusive are left out. Values without a mark were called inactive. Active and inactive are the calls of the source. Calls follow the shape of the dose curve; as a rule, active = well fitted inhibition curve with a large enough effect; inconclusive = small, poorly fitted or top-dose-only effect; inactive = flat fitted curve, though single readings scatter.
% is scaled to controls: 0 for no effect and ±100 for the full control effect; potency is read from the fitted curve at half-maximal effect.

This test relates to CRL-7250. Briefly: Cytotoxic Profiling of Annotated Libraries Using Quantitative High-Throughput Screening (AID 1296008). Also: nearly all actives have a fitted effect of over 60% in size. Conditions: Five cell lines viability, CellTiter-Glo ATP luminescence, 48-72 h; max response: active compounds read low. In a few lines:
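Compounds were pin-transferred onto cells and incubated 48 or 72 hr at 37 degree Celsius, 95% humidity. CellTiter-Glo was added, plates sat 10 min at room temperature, then ATP-coupled luminescence was imaged as the viability read-out.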
Take `CN(C)[C@@H]1C(=O)C(C(N)=O)=C(O)[C@@]2(O)C(=O)C3=C(O)c4c(O)ccc(Cl)c4[C@@](C)(O)C3C[C@@H]12` (some centres undefined): the max response was -6.15%. Turning to `CC(C)[C@H](NC(=O)c1nn(Cc2ccc(F)cc2)c2ccccc12)C(N)=O`, the max response was -7.52%. Turning to `COC1CCCC(C)OC(=O)Cc2cc(O)cc(O)c2C(=O)C1` (centres undefined), the Potency is 14.3 µM (active).

On to `CN1CCCCC1Cn1cc(C(=O)c2cc([N+](=O)[O-])ccc2I)c2ccccc21` (centres undefined), for which the max response was 2.06%. For `COc1cc(C(=O)N2CC[C@@H](O)[C@@H](N)C2)cc2nc(-c3cc4ccccc4n3CC3CC3)n(C)c12`, the Potency was 20.9 µM (active). Same read-out and setting: the value for `C=C1C(=O)CC2OC2(C)CC2OC(=O)C(=C)C2C(O)C1OC(=O)/C(C)=C\C` (centres undefined) was 10.1 µM (active). Take `CC12CCC3C(C1)c1c(cc(O)c(C(=O)c4ccccc4)c1OC3(C)C)O2` (centres undefined): the result was inactive. For the compound `CN1C(=O)[C@@H](Cc2c[nH]c3ccccc23)N=C(c2ccccc2F)c2ccccc21`, the compound was called inactive.

On to `C#C[C@]1(O)CC[C@H]2[C@@H]3CC[C@H]4Cc5nc6nc7ccccc7n6cc5C[C@]4(C)[C@H]3CC[C@@]21C`, for which the max response is 1.18%. Regarding `CC(C)[C@H]1OC(=O)[C@H](Cc2ccccc2)N(C)C(=O)[C@@H](C(C)C)OC(=O)[C@H](Cc2ccccc2)N(C)C(=O)[C@@H](C(C)C)OC(=O)[C@H](Cc2ccccc2)N(C)C1=O`, the Potency is 4.85 µM (active).

For the compound `CCC1C2CC3C4N(C)c5ccccc5C45CC(C2C5O)N3C1O` (centres undefined), the max response is -9.12%. For `COc1cc(O)c2c(c1)CCC[C@@H](O)[C@H](O)C(=O)/C=C\C[C@H](C)OC2=O`, the Potency was 5.08 µM (active).

Consider `CCCCCCC1C(=O)O[C@H](C)[C@H](NC(=O)c2cccc(NC=O)c2O)C(=O)O[C@@H](C)[C@@H]1OC(=O)CC(C)C` (some centres undefined), for which the Potency is 0.58 µM (active). Regarding `C[C@@H]1O[C@@H](OC2CCC3(C=O)C(CCC4C3CCC3(C)C(C5=CC(=O)OC5)C(O)CC43O)C2)[C@H](O)[C@H](O)[C@H]1O[C@@H]1O[C@H](CO)[C@@H](O)[C@H](O)[C@H]1O` (some centres undefined), the Potency is 3.06 µM (active). For `C=C(C)C(=O)O[C@H]1[C@@H]2[C@H](C)C(=O)O[C@@H]2C[C@@H](C)[C@@H]2C=CC(=O)[C@]21C`, the Potency is 2.86 µM (active). For the compound `CCN1C[C@]2(COC)CC[C@H](O)[C@@]34C5C[C@@H]6[C@@H](OC)C[C@@](OC(C)=O)(C5[C@@H]6OC(C)=O)[C@H]([C@H](OC)C23)[C@@H]14` (some centres undefined), the max response was 0.922%. For the compound `C[C@]12CC[C@H](O)C[C@@]1(O)CC[C@@H]1[C@@H]2CC[C@]2(C)[C@@H](c3ccc(=O)oc3)CC[C@]12O`, the Potency is 0.0052 µM (active).

Regarding `CN1C(=O)N(c2ccc(C#N)c(C(F)(F)F)c2)C(=O)[C@@]1(CO)c1ccccc1`, the compound was called inactive. `CC(=O)O[C@H]1C[C@]2(O)[C@@H]3CC[C@@H]4C[C@@H](O)CC[C@]4(C)[C@H]3CC[C@]2(C)[C@H]1c1ccc(=O)oc1`: the Potency is 0.0517 µM (active). With `CCCCCn1cc(C(=O)Oc2cccc3cccnc23)c2ccccc21`, the result was inactive. Same read-out and setting: the value for `CN=C(NS(=O)(=O)c1ccc(Cl)cc1)N1C[C@H](c2ccccc2)C(c2ccc(Cl)cc2)=N1` was “inactive”. As to `COC1CC(O[C@H]2CC[C@@]3(C)C(CCC4C3CC[C@]3(C)C(C5=CC(=O)OC5)CCC43O)C2)OC(C)C1OC1OC(COC2OC(CO)C(O)C(O)C2O)C(O)C(O)C1O` (some centres undefined), the Potency is 0.693 µM (active).

For the compound `C=C(C)[C@@]12O[C@@H]1[C@@]1(C)C(=CC2=O)CC[C@@H](OC(C)=O)[C@@H]1C`, the Potency is 6.51 µM (active). Same read-out and setting: the value for `CN1Cc2c(ccc3c2OCO3)[C@@H]2[C@H]1c1cc3c(cc1C[C@@H]2O)OCO3` was 4.04 µM (active). With `CN(Cc1cccc(-c2ccncc2)c1)C(=O)Oc1ccc(-c2ccc(C(N)=O)cc2)cc1`, the result was inactive.

As for `CC1=CC2OC3CC(O)[C@](C)([C@@]2(C)C(O)C1=O)[C@]31CO1` (some centres undefined), the Potency was 5.8 µM (active). Regarding `CC[C@H](O)[C@@H](C)[C@H]1O[C@@H]1C[C@H](C)/C=C/C=C(\C)[C@H]1OC(=O)C[C@H](O)CC[C@@](C)(O)[C@@H](OC(C)=O)/C=C/[C@@H]1C`, the Potency was 0.0164 µM (active). Regarding `CN(C(=O)C(c1ccccc1)c1ccccc1)[C@H](CN1CC[C@H](O)C1)c1ccccc1`, the compound was classed as inactive. For the compound `COC(=O)C12C(=O)C(C)(O)C(=O)C1(C)C(C)=CC1C34CCC(OC3=O)C(C)(C)C4CCC12C` (centres undefined), the max response was -8.47%.
